In PubChem BioAssay AID1159580 (chemical genetic matrix, 2015):
Among all 5,500 compounds or so, about 2,000 (36%) were called active. About 18% were inconclusive and are not listed. No stated cut-off is given here; in the data, active means normalized growth mostly below about 0.91 (no sharp cut-off); inconclusive means no clear call, values can overlap the other calls; inactive means mostly above about 0.92. The list shows a part of the results.

Assay: chemical genetic growth profiling, strain panel (AID 1159580);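 further: tested at 20 µM; growth read once vehicle control cultures reached saturation at 30 °C; 1 = growth at the plate median or of vehicle wells; lower values mean less growth of the strain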
Conditions: growth OD

Measured: normalized growth

CC(C)N(C(=O)SCC(Cl)=C(Cl)Cl)C(C)C
inactive: S. cerevisiae deletion strains, locus YAL013W, strain DEP1, hits give low values 1.01 | S. cerevisiae deletion strains, locus YBR021W, strain FUR4, hits give low values 1.01 | S. cerevisiae deletion strains, locus YBR229C, strain ROT2, hits give low values 1.01 | S. cerevisiae deletion strains, locus YCL029C, strain bik1, hits give low values 1.01 | S. cerevisiae deletion strains, locus YDL035C, strain GPR1, hits give low values 1.01 | S. cerevisiae deletion strains, locus YDL074C, strain BRE1, hits give low values 1.04 | S. cerevisiae deletion strains, locus YDL101C, strain DUN1, hits give low values 1.02 | S. cerevisiae deletion strains, locus YDL134C, strain PPH21, hits give low values 1.02 | S. cerevisiae deletion strains, locus YDL185W, strain tfp1, hits give low values 0.999 | S. cerevisiae deletion strains, locus YDL192W, strain arf1, hits give low values 0.998 | S. cerevisiae deletion strains, locus YDR101C, strain arx1, hits give low values 0.998 | S. cerevisiae deletion strains, locus YDR150W, strain NUM1, hits give low values 1.02 | S. cerevisiae deletion strains, locus YDR162C, strain NBP2, hits give low values 1.02 | S. cerevisiae deletion strains, locus YDR318W, strain mcm21, hits give low values 1 | S. cerevisiae deletion strains, locus YDR388W, hits give low values 1 | S. cerevisiae deletion strains, locus YDR502C, strain sam2, hits give low values 1 | S. cerevisiae deletion strains, locus YEL061C, strain CIN8, hits give low values 1.01 | S. cerevisiae deletion strains, locus YER110C, hits give low values 0.998 | S. cerevisiae deletion strains, locus YER155C, strain BEM2, hits give low values 1.02 | S. cerevisiae deletion strains, locus YER167W, strain BCK2, hits give low values 1.03 | S. cerevisiae deletion strains, locus YGL078C, strain dbp3, hits give low values 0.996 | S. cerevisiae deletion strains, locus YGL086W, strain mad1, hits give low values 1.01 | S. cerevisiae deletion strains, locus YGL248W, strain PDE1, hits give low values 1.02 | S. cerevisiae deletion strains, locus YGR078C, strain PAC10, hits give low values 1.02 | S. cerevisiae deletion strains, locus YGR135W, strain pre9, hits give low values 0.995 | S. cerevisiae deletion strains, locus YGR229C, strain SMI1, hits give low values 1.04 | S. cerevisiae deletion strains, locus YGR252W, strain gcn5, hits give low values 0.945 | S. cerevisiae deletion strains, locus YHR030C, strain SLT2, hits give low values 1.02 | S. cerevisiae deletion strains, locus YHR079C, strain IRE1 (second series), hits give low values 1 | S. cerevisiae deletion strains, locus YHR094C, strain hxt1, hits give low values 1.01 | S. cerevisiae deletion strains, locus YHR200W, strain rpn10, hits give low values 1 | S. cerevisiae deletion strains, locus YIL066C, strain RNR3, hits give low values 1.02 | S. cerevisiae deletion strains, locus YIL073C, strain SPO22, hits give low values 1.04 | S. cerevisiae deletion strains, locus YIL125W, strain kgd1, hits give low values 1 | S. cerevisiae deletion strains, locus YIR030C, strain dcg1, hits give low values 1 | S. cerevisiae deletion strains, locus YJL095W, strain BCK1, hits give low values 1.03 | S. cerevisiae deletion strains, locus YJL134W, strain LCB3, hits give low values 1.02 | S. cerevisiae deletion strains, locus YJL168C, strain set2, hits give low values 1 | S. cerevisiae deletion strains, locus YJL187C, strain SWE1 (second series), hits give low values 1.01 | S. cerevisiae deletion strains, locus YJR043C, strain POL32, hits give low values 1.01 | S. cerevisiae deletion strains, locus YJR075W, strain HOC1, hits give low values 1.03 | S. cerevisiae deletion strains, locus YKL009W, strain mrt4, hits give low values 1.01 | S. cerevisiae deletion strains, locus YKL068W, hits give low values 1.01 | S. cerevisiae deletion strains, locus YKL085W, strain MDH1 (second series), hits give low values 1.01 | S. cerevisiae deletion strains, locus YKL085W, strain MDH1, hits give low values 1.01 | S. cerevisiae deletion strains, locus YKL190W, strain CNB1, hits give low values 1.04 | S. cerevisiae deletion strains, locus YKR001C, strain vps1, hits give low values 0.987 | S. cerevisiae deletion strains, locus YLR039C, strain RIC1, hits give low values 0.9 | S. cerevisiae deletion strains, locus YLR058C, strain SHM2, hits give low values 1.01 | S. cerevisiae deletion strains, locus YLR102C, strain apc9, hits give low values 1.01 | S. cerevisiae deletion strains, locus YLR262C, strain YPT6, hits give low values 0.977 | S. cerevisiae deletion strains, locus YLR268W, strain sec22, hits give low values 0.981 | S. cerevisiae deletion strains, locus YLR330W, strain CHS5, hits give low values 1.01 | S. cerevisiae deletion strains, locus YLR342W, strain FKS1 (second series), hits give low values 1.02 | S. cerevisiae deletion strains, locus YLR371W, strain rom2, hits give low values 1 | S. cerevisiae deletion strains, locus YLR418C, strain cdc73, hits give low values 0.996 | S. cerevisiae deletion strains, locus YML016C, strain PPZ1, hits give low values 1.02 | S. cerevisiae deletion strains, locus YML032C, strain rad52, hits give low values 1 | S. cerevisiae deletion strains, locus YML124C, strain tub3, hits give low values 1 | S. cerevisiae deletion strains, locus YMR078C, strain ctf18, hits give low values 1.01 | S. cerevisiae deletion strains, locus YMR223W, strain ubp8, hits give low values 0.998 | S. cerevisiae deletion strains, locus YMR263W, strain SAP30, hits give low values 1.03 | S. cerevisiae deletion strains, locus YMR307W, strain GAS1, hits give low values 1.01 | S. cerevisiae deletion strains, locus YNL067W, strain RPL9B, hits give low values 1.02 | S. cerevisiae deletion strains, locus YNL128W, strain TEP1, hits give low values 1.02 | S. cerevisiae deletion strains, locus YNL153C, strain GIM3, hits give low values 1.01 | S. cerevisiae deletion strains, locus YNL233W, strain BNI4, hits give low values 1.02 | S. cerevisiae deletion strains, locus YNL250W, strain rad50, hits give low values 0.999 | S. cerevisiae deletion strains, locus YNL271C, strain bni1, hits give low values 1 | S. cerevisiae deletion strains, locus YNL298W, strain CLA4, hits give low values 0.986 | S. cerevisiae deletion strains, locus YNL307C, strain MCK1, hits give low values 0.979 | S. cerevisiae deletion strains, locus YNL322C, strain KRE1, hits give low values 1.01 | S. cerevisiae deletion strains, locus YNR052C, strain pop2, hits give low values 1 | S. cerevisiae deletion strains, locus YOL006C, strain TOP1, hits give low values 1.08 | S. cerevisiae deletion strains, locus YOL012C, strain htz1 0.763 | S. cerevisiae deletion strains, locus YOL147C, strain pex11, hits give low values 1 | S. cerevisiae deletion strains, locus YOR061W, strain CKA2, hits give low values 1.02 | S. cerevisiae deletion strains, locus YOR069W, strain VPS5, hits give low values 1.02 | S. cerevisiae deletion strains, locus YOR136W, strain idh2, hits give low values 0.996 | S. cerevisiae deletion strains, locus YOR144C, strain elg1, hits give low values 1.01 | S. cerevisiae deletion strains, locus YOR184W, strain ser1, hits give low values 0.99 | S. cerevisiae deletion strains, locus YOR316C, strain cot1, hits give low values 1.01 | S. cerevisiae deletion strains, locus YPL055C, strain LGE1, hits give low values 1.04 | S. cerevisiae deletion strains, locus YPL241C, strain CIN2, hits give low values 1.02 | S. cerevisiae deletion strains, locus YPR119W, strain clb2, hits give low values 1 | S. cerevisiae deletion strains, locus YPR141C, strain kar3, hits give low values 1 | S. cerevisiae deletion strains, locus YPR163C, strain tif3, hits give low values 0.998 | S. cerevisiae deletion strains, locus YPR167C, strain met16, hits give low values 1.01 | S. cerevisiae deletion strains, strain wtn01, hits give low values 0.998 | S. cerevisiae strains, strain wild type, hits give low values 1.01
